Binding signal data for 45 sequences are collected here from publication PMC7819943, “Rice protein-binding microarrays: a tool to detect cis-acting elements near promoter regions in rice”.

Whole data set: some 39,000 sequences, median “fluorescence intensity (a.u.)” near 4,300, cut for the highest 2% near 39,000. The sample as a whole holds a higher share of the highest values than the screen did.

The experiment has as its target T1, OsSMF1 (Oryza sativa, UniProt Q6ZLB0 1-436).
T1 sequence: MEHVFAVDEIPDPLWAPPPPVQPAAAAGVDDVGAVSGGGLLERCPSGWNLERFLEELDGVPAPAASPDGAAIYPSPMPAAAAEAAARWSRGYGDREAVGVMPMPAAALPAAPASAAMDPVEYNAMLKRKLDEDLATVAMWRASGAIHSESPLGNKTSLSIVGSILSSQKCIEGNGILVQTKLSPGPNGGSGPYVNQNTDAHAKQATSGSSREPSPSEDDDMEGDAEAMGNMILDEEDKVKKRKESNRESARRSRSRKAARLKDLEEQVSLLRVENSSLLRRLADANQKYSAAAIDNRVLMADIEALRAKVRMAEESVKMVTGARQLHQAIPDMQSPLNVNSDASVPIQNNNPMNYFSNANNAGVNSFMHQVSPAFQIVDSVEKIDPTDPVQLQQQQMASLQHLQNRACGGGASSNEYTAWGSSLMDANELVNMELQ
Kind of experiment: protein-binding microarray (RPBM); PBS, 2% BSA, 51.3 ng/ul salmon testes DNA, 50 uM zinc acetate, 200 nM TF, 25 C, 1 h; high values mean tight binding. The conditions noted are these: protein: recombinant; tags: N-terminal polyhistidine and DsRed monomer fusion (pET32a); chain copies: 2; label: CyDye5-dUTP incorporated in the synthesized complementary strand; 3' TTTTT single-stranded linker to array surface; dsDNA, one strand shown. The gist of the method: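 Binding signal is defined as the fluorescence intensity of each feature in arbitrary units, read on an Axon 4000B scanner. Transcription factors with N-terminal polyhistidine and DsRed fusions came from E. coli BL21-CodonPlus and were purified on Ni–NTA. They were incubated at 200 nM for 1 h at 25 °C on a custom Agilent array that had been made double-stranded with Cy5-dUTP, with 50 µM zinc acetate present, and the array was washed.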
On to “TCCCTGCGAAATTGTACACATCAACACAACATAAGGTCGACGGAGTCACCTAGTGCAG”, for which the binding signal is 3700 fluorescence intensity (a.u.).

With “AATGTTTGTAGCACGGGAGGCATACCACATACATACATTGCGGAGTCACCTAGTGCAG”, the binding signal is 3640 fluorescence intensity (a.u.).

For the sequence “AGAGCGATCTGATCGACCGAGTTGTGTCATGCCGTACTACCGGAGTCACCTAGTGCAG”, the binding signal is 4330 fluorescence intensity (a.u.).

Consider “CCCATGGCGTGCCACTCCGGCGGTCCGGCCGCCACGTCAGCGGAGTCACCTAGTGCAG”, for which the binding signal was 38500 fluorescence intensity (a.u.).

As for “CCATCGAATCCGGTTCGCGCGCAAGCAAAATCAGCAGCGTCGGAGTCACCTAGTGCAG”, the binding signal was 3830 fluorescence intensity (a.u.).

“GTACGCGAGCATCCCGGCGTTGTCGAGGCGCTCCAGGACGCGGAGTCACCTAGTGCAG”: the binding signal is 40200 fluorescence intensity (a.u.).

As for “TGGATATTTTCTACCCCTGGACCCAGCTGTCAGATCCAACCGGAGTCACCTAGTGCAG”, the binding signal was 3250 fluorescence intensity (a.u.).

In the case of “GCAGCTGAAGTGGACCTGTCAGCAAGTAAAGCCAAGAGGCCGGAGTCACCTAGTGCAG”, the binding signal is 3470 fluorescence intensity (a.u.).

As for “TAACAAATAACCTTAAGTCCTTAACAAATAATAAGTGCACCGGAGTCACCTAGTGCAG”, the binding signal is 3190 fluorescence intensity (a.u.).

Consider “TACCTTACCTGTACGGCAGGCATGCATGTTACTCCAGTAGCGGAGTCACCTAGTGCAG”, for which the binding signal is 39800 fluorescence intensity (a.u.).

“TTAGTGCATGCTGCTAACTAAATACACGTAGCTTGTTGATCGGAGTCACCTAGTGCAG”: the binding signal was 3310 fluorescence intensity (a.u.).

On to “GTTTTGGAGGGCGGTTTTGCTGACGTGGCGCTGACATGGCCGGAGTCACCTAGTGCAG”, for which the binding signal is 32800 fluorescence intensity (a.u.).

Turning to “TTAGGACCATAATATCTAATGTTACATGCCACGTACCAAACGGAGTCACCTAGTGCAG”, the binding signal was 7280 fluorescence intensity (a.u.).

Take “TCCATGGCGCCACACGTCACCACCTTCTCACACCCTCGTCCGGAGTCACCTAGTGCAG”: the binding signal is 18400 fluorescence intensity (a.u.).

Consider “CCCTTCCGGCTTCCACGCGTCGGGAACCGAAGTCCAAACCCGGAGTCACCTAGTGCAG”, for which the binding signal was 3360 fluorescence intensity (a.u.).

As for “TAGTTATAAAGCACTGTAATTTTAGTTATAAATACAACATCGGAGTCACCTAGTGCAG”, the binding signal was 3260 fluorescence intensity (a.u.).

For “GAGTAGAGGTGGGAGGAAGCGGTGGTGTGGTGGGGTGGGGCGGAGTCACCTAGTGCAG”, the binding signal is 8310 fluorescence intensity (a.u.).

On to “GCAGATCTTGACTATCTCCACGGGATATATACACGGCGGCCGGAGTCACCTAGTGCAG”, for which the binding signal was 22300 fluorescence intensity (a.u.).

With “TTCCTCGCGCTCCCACGCCACGCAGCAGCCGCAGATCTCCCGGAGTCACCTAGTGCAG”, the binding signal was 3630 fluorescence intensity (a.u.).

“GCCGTTAGTGCCACGTGGCGCCTTCCCATTCGACCGCCGCCGGAGTCACCTAGTGCAG”: the binding signal is 37400 fluorescence intensity (a.u.).

In the case of “ATCCCATCGCGCCACGCGAGCTCGATCGATCGAGGTGTGTCGGAGTCACCTAGTGCAG”, the binding signal was 3490 fluorescence intensity (a.u.).

“CGGCTCCGCCGCACTTGCTCGGCCGTCCACGCCGGCACGGCGGAGTCACCTAGTGCAG”: the binding signal was 3640 fluorescence intensity (a.u.).

As for “GCAACCGCGACGACCGATCCACGTGGCACCACCTCATTGGCGGAGTCACCTAGTGCAG”, the binding signal is 29400 fluorescence intensity (a.u.).

As for “CTCCAAATTAGTATCCAAACATCCGATGTGACATGGACTTCGGAGTCACCTAGTGCAG”, the binding signal is 4370 fluorescence intensity (a.u.).

For the sequence “TTAATTCTAATGCCACTTAAGCGCAACGTCAACACCACGTCGGAGTCACCTAGTGCAG”, the binding signal was 18200 fluorescence intensity (a.u.).

Take “ATGTCAGGATGCCACGTCACACCCTTTCTTTCCCCTCCTCCGGAGTCACCTAGTGCAG”: the binding signal is 45200 fluorescence intensity (a.u.).

“AAGCGCGCGCCTCGCCACCTCACCCGAAGAAATTCCCCACCGGAGTCACCTAGTGCAG”: the binding signal was 4140 fluorescence intensity (a.u.).

As for “TGATAATAATTATTTCTTGGTCTTTAAATTAAGGGTGATTCGGAGTCACCTAGTGCAG”, the binding signal was 14800 fluorescence intensity (a.u.).

As to “ACTCTAAATTTAAACTTTTCACTCAATTGAAACTTTTCAACGGAGTCACCTAGTGCAG”, the binding signal is 24700 fluorescence intensity (a.u.).

With “TTTGGTTAGTGAATTTAGCTATCCTCTCCTTGACTTCCTACGGAGTCACCTAGTGCAG”, the binding signal is 3660 fluorescence intensity (a.u.).

For the sequence “TTGTACAGCAGCGTGCTTCCATATGAGGAAATCCACTTCTCGGAGTCACCTAGTGCAG”, the binding signal is 44200 fluorescence intensity (a.u.).

As for “GGAGGCGGCGGCGACGAGGAGGGGCGTGGGCGGCGGCGGCCGGAGTCACCTAGTGCAG”, the binding signal is 3660 fluorescence intensity (a.u.).

Consider “ATAGCCCAACTCGAATCAATCCACGTCTCCACCGTTCATCCGGAGTCACCTAGTGCAG”, for which the binding signal is 3360 fluorescence intensity (a.u.).

For the sequence “GCCCTGTTCCCTGCAGAGAATCATTATATACTCCCTCCAACGGAGTCACCTAGTGCAG”, the binding signal is 48100 fluorescence intensity (a.u.).

Take “CCTAAAATACATGACCAGCCCACACAGGACTTAACCCACACGGAGTCACCTAGTGCAG”: the binding signal was 3230 fluorescence intensity (a.u.).

Turning to “CGTGTGTAACTTTGGAACCTGCCACGGGAGAGCGAATTCCCGGAGTCACCTAGTGCAG”, the binding signal was 25500 fluorescence intensity (a.u.).

Take “AGAATCGCTTATATTATGGGACGGACGTAACATATAGAAGCGGAGTCACCTAGTGCAG”: the binding signal is 41100 fluorescence intensity (a.u.).

For “CAGAAGGATATATGTTTTATAATTTATTCAAATACTAGATCGGAGTCACCTAGTGCAG”, the binding signal is 41400 fluorescence intensity (a.u.).

As to “CCGCGCCACCTCATGCCGTGACGTGCAGATCCCCTCCTCCCGGAGTCACCTAGTGCAG”, the binding signal is 7890 fluorescence intensity (a.u.).

Turning to “ATCCTCAACTCAATCCCGACGAAATCCCCTTCGATTTGAGCGGAGTCACCTAGTGCAG”, the binding signal was 3290 fluorescence intensity (a.u.).

Take “AGGAGGGTGGAGCTGTGCCAAACAGACCCTAAGTGTTTTCCGGAGTCACCTAGTGCAG”: the binding signal is 62100 fluorescence intensity (a.u.).

For the sequence “CCACCATGGATCCGACGTGGCACAACCACATTGGTCCCTCCGGAGTCACCTAGTGCAG”, the binding signal is 17700 fluorescence intensity (a.u.).

On to “GACACCACCGCCGCCGCCGTCCTCGTCATCTCCAGATCGCCGGAGTCACCTAGTGCAG”, for which the binding signal was 9120 fluorescence intensity (a.u.).

In the case of “ATTAAGCCCTCAATCGGCACAGGCGAGGAGTTCTCATCACCGGAGTCACCTAGTGCAG”, the binding signal is 12000 fluorescence intensity (a.u.).

With “GTCAGTCACCGCCCTGTGGGGCCCACCCACCCGCGCCGTCCGGAGTCACCTAGTGCAG”, the binding signal is 9640 fluorescence intensity (a.u.).
